Assay results published in ChEMBL document CHEMBL3433997, “St. Jude Leishmania screening dataset” (2016).

molecular target: Solute carrier family 2, facilitated glucose transporter member 1 (Homo sapiens) (UniProt P11166); test: ST_JUDE_LEISH: Cytotoxicity at 2uM final concentration against transgenic Leishmania Mexicana promastigotes LmGLUT1 that are glucose transport deficient and complemented with the human glucose transporter GLUT1. Activity is measured by DNA content using SYBR green in vitro; type: functional
Sequence (P11166 whole entry): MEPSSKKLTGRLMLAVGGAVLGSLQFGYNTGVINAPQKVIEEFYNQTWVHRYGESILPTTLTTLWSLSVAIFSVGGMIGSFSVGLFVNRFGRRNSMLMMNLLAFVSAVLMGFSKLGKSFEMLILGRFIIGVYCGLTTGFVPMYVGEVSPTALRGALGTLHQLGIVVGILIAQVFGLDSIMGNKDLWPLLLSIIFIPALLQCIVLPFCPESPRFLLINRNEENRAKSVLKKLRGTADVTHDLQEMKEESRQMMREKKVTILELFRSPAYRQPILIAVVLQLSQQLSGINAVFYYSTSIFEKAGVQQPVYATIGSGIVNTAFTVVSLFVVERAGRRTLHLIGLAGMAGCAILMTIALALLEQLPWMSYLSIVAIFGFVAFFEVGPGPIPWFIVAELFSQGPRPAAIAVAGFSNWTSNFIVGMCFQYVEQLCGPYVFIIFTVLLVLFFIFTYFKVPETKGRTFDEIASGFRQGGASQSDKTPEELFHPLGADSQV

Row | SMILES | inhibition [%]
1 | N#Cc1ccc2c(c1)CCN(CCC1CCC(NC(=O)/C=C/c3ccc(Cl)c(Cl)c3)CC1)CC2 (stereo not given) | 9.87
2 | O=C(NC1CCN(Cc2ccsc2)CC1)c1ccc(-c2cccc(C(F)(F)F)c2)s1 | 8.18
3 | COc1c(C2CCN(CCCCNC(=O)c3ccc(NC(=O)c4ccc(C#N)cc4)cc3)CC2)ccc2c1CCCC2 | 1.73
4 | CC(C)CCNCc1ccc(OCc2cccc(C(=O)Nc3ccccc3)c2)c(I)c1 | 3.34
5 | Cc1cccc2nc(-c3cccc(-c4ccc(NC(=O)C(C)CN5CCOCC5)cc4)c3)[nH]c12 (stereo not given) | 3.62
6 | Cc1cccc2nc(-c3cccc(-c4cccc(CNC(C)C)c4)c3)[nH]c12 | -0.63
7 | Nc1nc(O)c2c(n1)CCc1c(Br)cccc1-2 | -1.17
8 | COc1ccc(NC(=O)c2csc(-c3cc(NC(=O)c4ccnc(N5CCCC5)c4)ccc3C)c2)cc1N1CCN(C)CC1 | 1.89
9 | CC(C)C[C@H](NC(=O)[C@H](Cc1ccccc1)NC(=O)CCN1C(=O)COc2ccc(C(=O)O)cc21)C(=O)NC(CC1CCCCC1)C(O)CC(=O)NCCCn1ccnc1 (stereo not given in full) | 9.79
10 | CCN(CC)c1ccccc1CNC(=O)c1cc(Cl)c(N)cc1OC | 9.4
11 | CCCC(=O)Nc1ccc(OCCCN(Cc2ccccc2F)c2ccc(C#N)c(C(F)(F)F)c2)cc1 | 1.79
12 | N=C1NC(c2ccccc2)(c2ccccc2)C(=O)N1CC=Cc1ccccc1 | 7.01
13 | COc1cccc2c(NN=Cc3cccc(Cl)c3)cc(C)nc12 | -0.65
14 | Clc1cc(Nc2ncnc3cc(C#C[C@H]4CCCN4)sc23)cc2nc(Cc3ccccc3)[nH]c12 | 1.94
15 | CCN(CCCN1CCCCC1)c1cc(C)nc(Nc2ccc(Cl)cc2C)n1 | 1.07
16 | O=C(Nc1ccc(Cn2ncc(N3CCCNCC3)c(Cl)c2=O)cc1)Nc1cccc(Oc2ccccc2)c1 | 2.36
17 | CCCCCCC(C)c1cc(OCCN(CC)CC)c2c(c1)OC(C)(C)C=C2c1ccncc1 (stereo not given) | -0.93
18 | COCCCNc1sc(S(=O)(=O)c2ccccc2)nc1S(=O)(=O)c1ccc(Cl)cc1 | 3.07
19 | CC(C)Sc1nc2c(c(=O)n1Cc1ccco1)C1(CCCC1)Cc1ccccc1-2 | 6.99
20 | O=S(=O)(NCCN1CCCC1)c1ccc(-c2cccc(CNC3Cc4ccccc4C3)c2)cc1F | 7.61

Row | SMILES | inhibition [%]
21 | Cc1nc2nc(N)nc(N)c2c(C)c1Cc1cccc(C(N)=O)c1 | 1.17
22 | COc1ccccc1C1CCN(C2CCC(NC(=O)/C=C/c3ccc4c(c3)OC(F)(F)O4)CC2)CC1 (stereo not given) | 4.33
23 | Cc1noc(C)c1-c1ccc(C(=C2CCCCCCC2)c2ccc(O)cc2)cc1 | -4.06
24 | CCCc1cc(OCCCOc2ccccc2)ccc1OCCCON1C(=N)N=C(N)NC1(C)C | 20.6
25 | Oc1ccc2c(CNC3CCCCC3)c(O)ccc2c1CNC1CCCCC1 | -0.71
26 | O=C(NCCN1CCCC1)c1cccc(-c2ccc(-c3nc4ccccc4[nH]3)s2)c1 | 3.42
27 | Cc1cccn2c(=O)c3cc(C(=O)NC(C)c4ccccc4)c(=N)n(CCc4ccccc4)c3nc12 (stereo not given) | 12.2
28 | Cc1cccc2nc(-c3cccc(-c4ccc(CNCc5ccccc5)cc4)c3)[nH]c12 | 5.37
29 | COc1ccc2nc3cc(Cl)ccc3c(NCCN(C)C)c2c1 | 7.53
30 | Cc1nn(-c2ccccc2)c2sc(C(=O)N(CCCN(C)C)c3nc(-c4ccccc4)cs3)cc12 | 1.15
31 | CCOC(=O)C(C#N)NC(=O)C=Cc1ccccc1 (stereo not given) | 7.73
32 | Cc1[nH]c(C)c(C(F)(F)F)c(=O)c1-c1ccc(Oc2ccc(OC(F)(F)F)cc2)cc1 | 2.24
33 | CCCCN(CCCC)CCNC(=O)c1ccc(-c2nc3cc(Cl)ccc3[nH]2)c(OCC)c1 | 4.49
34 | Cc1cc(=O)c(-c2ccc(Oc3cccc(OC(F)(F)F)c3)cc2)c(C)[nH]1 | 1.89
35 | COc1ccc2nccc([C@@H](O)CN3CCC(NCc4ccc5nnsc5c4)CC3)c2c1 | -1.03
36 | Cc1noc(C)c1-c1ccc2c(Nc3ccccc3C(C)(C)C)c(C(=O)NCc3cccc4ccccc34)cnc2c1 | 2.41
37 | CCCC/C=C(\Cl)c1ccc(O)c2c1C[C@H]1C[C@H]3[C@H](N(C)C)C(O)=C(C(N)=O)C(=O)[C@@]3(O)C(O)=C1C2=O | -0.21
38 | Cc1noc(-c2ccc(NC[C@@H](C)NC[C@H](O)c3cccc(Cl)c3)cc2)n1 | 3.79
39 | O=C(OCc1ccccn1)c1nc2ccccc2[nH]1 | 0.81
40 | CCn1ccc2c(N3CCCC3=O)cc(C(=O)N[C@@H](Cc3ccccc3)[C@H](O)CNC3CCCCC3)cc21 | 4.2

molecular target: Hexose transporter 1 (Plasmodium falciparum) (UniProt O97467); test: ST_JUDE_LEISH: Cytotoxicity at 2uM final concentration against transgenic Leishmania Mexicana promastigotes LmPfHT that are glucose transport deficient and complemented with the Plasmodium falciparum hexose transporter. Activity is measured by DNA content using SYBR green in vitro; type: functional

Row | SMILES | inhibition [%]
41 | N#Cc1ccc2c(c1)CCN(CCC1CCC(NC(=O)/C=C/c3ccc(Cl)c(Cl)c3)CC1)CC2 (stereo not given) | 13.1
42 | O=C(NC1CCN(Cc2ccsc2)CC1)c1ccc(-c2cccc(C(F)(F)F)c2)s1 | 9.07
43 | COc1c(C2CCN(CCCCNC(=O)c3ccc(NC(=O)c4ccc(C#N)cc4)cc3)CC2)ccc2c1CCCC2 | 0.65
44 | CC(C)CCNCc1ccc(OCc2cccc(C(=O)Nc3ccccc3)c2)c(I)c1 | 3.14
45 | Cc1cccc2nc(-c3cccc(-c4ccc(NC(=O)C(C)CN5CCOCC5)cc4)c3)[nH]c12 (stereo not given) | 2.93
46 | Cc1cccc2nc(-c3cccc(-c4cccc(CNC(C)C)c4)c3)[nH]c12 | 0.85
47 | Nc1nc(O)c2c(n1)CCc1c(Br)cccc1-2 | -0.59
48 | COc1ccc(NC(=O)c2csc(-c3cc(NC(=O)c4ccnc(N5CCCC5)c4)ccc3C)c2)cc1N1CCN(C)CC1 | 2.56
49 | CC(C)C[C@H](NC(=O)[C@H](Cc1ccccc1)NC(=O)CCN1C(=O)COc2ccc(C(=O)O)cc21)C(=O)NC(CC1CCCCC1)C(O)CC(=O)NCCCn1ccnc1 (stereo not given in full) | 6.73
50 | CCN(CC)c1ccccc1CNC(=O)c1cc(Cl)c(N)cc1OC | 9.03
51 | CCCC(=O)Nc1ccc(OCCCN(Cc2ccccc2F)c2ccc(C#N)c(C(F)(F)F)c2)cc1 | 0.66
52 | N=C1NC(c2ccccc2)(c2ccccc2)C(=O)N1CC=Cc1ccccc1 | 8.66
53 | COc1cccc2c(NN=Cc3cccc(Cl)c3)cc(C)nc12 | 0.14
54 | Clc1cc(Nc2ncnc3cc(C#C[C@H]4CCCN4)sc23)cc2nc(Cc3ccccc3)[nH]c12 | -0.56
55 | CCN(CCCN1CCCCC1)c1cc(C)nc(Nc2ccc(Cl)cc2C)n1 | 1.21
56 | O=C(Nc1ccc(Cn2ncc(N3CCCNCC3)c(Cl)c2=O)cc1)Nc1cccc(Oc2ccccc2)c1 | 2.39
57 | CCCCCCC(C)c1cc(OCCN(CC)CC)c2c(c1)OC(C)(C)C=C2c1ccncc1 (stereo not given) | 0.33
58 | COCCCNc1sc(S(=O)(=O)c2ccccc2)nc1S(=O)(=O)c1ccc(Cl)cc1 | 3.36
59 | CC(C)Sc1nc2c(c(=O)n1Cc1ccco1)C1(CCCC1)Cc1ccccc1-2 | 4.28
60 | O=S(=O)(NCCN1CCCC1)c1ccc(-c2cccc(CNC3Cc4ccccc4C3)c2)cc1F | 2.53

Row | SMILES | inhibition [%]
61 | Cc1nc2nc(N)nc(N)c2c(C)c1Cc1cccc(C(N)=O)c1 | 1.95
62 | COc1ccccc1C1CCN(C2CCC(NC(=O)/C=C/c3ccc4c(c3)OC(F)(F)O4)CC2)CC1 (stereo not given) | 4.26
63 | Cc1noc(C)c1-c1ccc(C(=C2CCCCCCC2)c2ccc(O)cc2)cc1 | -2.9
64 | CCCc1cc(OCCCOc2ccccc2)ccc1OCCCON1C(=N)N=C(N)NC1(C)C | 26.8
65 | Oc1ccc2c(CNC3CCCCC3)c(O)ccc2c1CNC1CCCCC1 | 0.24
66 | O=C(NCCN1CCCC1)c1cccc(-c2ccc(-c3nc4ccccc4[nH]3)s2)c1 | 1.36
67 | Cc1cccn2c(=O)c3cc(C(=O)NC(C)c4ccccc4)c(=N)n(CCc4ccccc4)c3nc12 (stereo not given) | 16.8
68 | Cc1cccc2nc(-c3cccc(-c4ccc(CNCc5ccccc5)cc4)c3)[nH]c12 | 3.63
69 | COc1ccc2nc3cc(Cl)ccc3c(NCCN(C)C)c2c1 | 5.07
70 | Cc1nn(-c2ccccc2)c2sc(C(=O)N(CCCN(C)C)c3nc(-c4ccccc4)cs3)cc12 | 3.31
71 | CCOC(=O)C(C#N)NC(=O)C=Cc1ccccc1 (stereo not given) | 6.93
72 | Cc1[nH]c(C)c(C(F)(F)F)c(=O)c1-c1ccc(Oc2ccc(OC(F)(F)F)cc2)cc1 | 2.31
73 | CCCCN(CCCC)CCNC(=O)c1ccc(-c2nc3cc(Cl)ccc3[nH]2)c(OCC)c1 | 2.11
74 | Cc1cc(=O)c(-c2ccc(Oc3cccc(OC(F)(F)F)c3)cc2)c(C)[nH]1 | 1.17
75 | COc1ccc2nccc([C@@H](O)CN3CCC(NCc4ccc5nnsc5c4)CC3)c2c1 | 0.44
76 | Cc1noc(C)c1-c1ccc2c(Nc3ccccc3C(C)(C)C)c(C(=O)NCc3cccc4ccccc34)cnc2c1 | 2.01
77 | CCCC/C=C(\Cl)c1ccc(O)c2c1C[C@H]1C[C@H]3[C@H](N(C)C)C(O)=C(C(N)=O)C(=O)[C@@]3(O)C(O)=C1C2=O | -1.57
78 | Cc1noc(-c2ccc(NC[C@@H](C)NC[C@H](O)c3cccc(Cl)c3)cc2)n1 | 3.1
79 | O=C(OCc1ccccn1)c1nc2ccccc2[nH]1 | 2.57
80 | CCn1ccc2c(N3CCCC3=O)cc(C(=O)N[C@@H](Cc3ccccc3)[C@H](O)CNC3CCCCC3)cc21 | 7.08
